Results as given in PubChem BioAssay (NCATS).
Where “and” joins values, the source holds several entries; their conditions need not be identical. Equal entries are not always repeated. Results filed as inconclusive are left out. Calls of active or inactive are those of the source. Calls follow the shape of the dose curve; as a rule, active = well fitted inhibition curve with a large enough effect; inconclusive = small, poorly fitted or top-dose-only effect; inactive = flat fitted curve, though single readings scatter.

Columns and labels:
CRL-7250 = normal cell line; assay: Cytotoxic Profiling of Annotated Libraries Using Quantitative High-Throughput Screening (AID 1296008); conditions: Five cell lines viability, CellTiter-Glo ATP luminescence, 48-72 h; max response: stronger effect = lower value; as to max response: % is scaled to controls: 0 for no effect and ±100 for the full control effect
Method in brief: (§1)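 Compounds were pin-transferred onto cells and incubated 48 or 72 hr at 37 degree Celsius, 95% humidity. CellTiter-Glo was added, plates sat 10 min at room temperature, then ATP-coupled luminescence was imaged as the viability read-out.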

HEK293 = assay: as above; conditions: Five cell lines viability, CellTiter-Glo ATP luminescence, 48-72 h; max response: stronger effect = lower value
Method in brief: as §1

HaCat = assay: as above; conditions: Five cell lines viability, CellTiter-Glo ATP luminescence, 48-72 h; max response: stronger effect = lower value
Method in brief: as §1

KB-3-1 = assay: as above; conditions: Five cell lines viability, CellTiter-Glo ATP luminescence, 48-72 h; max response: stronger effect = lower value
Method in brief: as §1

GB4 = assay: qHTS profiling for inhibitors of Plasmodium falciparum proliferation (AID 504749); conditions: P. falciparum in erythrocytes, SYBR Green DNA, 72 h; series mostly up to 28.7 µM
Method in brief: (§2)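 Parasite proliferation within erythrocytes, 72 h exposure. Endpoint: SYBR Green I fluorescence after overnight lysis at room temperature. Controls: 0.29 uM artemisinin, DMSO.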

HB3 = assay: as above; conditions: P. falciparum in erythrocytes, SYBR Green DNA, 72 h; series mostly up to 28.7 µM
Method in brief: as §2

ICS = assay: as above; conditions: P. falciparum in erythrocytes, SYBR Green DNA, 72 h; series mostly up to 28.7 µM
Method in brief: as §2

JCK = assay: as above; conditions: P. falciparum in erythrocytes, SYBR Green DNA, 72 h; series mostly up to 28.7 µM
Method in brief: as §2

P94_40 = assay: as above; conditions: P. falciparum in erythrocytes, SYBR Green DNA, 72 h; series mostly up to 28.7 µM
Method in brief: as §2

PC15 = assay: as above; conditions: P. falciparum in erythrocytes, SYBR Green DNA, 72 h; series mostly up to 28.7 µM
Method in brief: as §2

PC49 = assay: as above; conditions: P. falciparum in erythrocytes, SYBR Green DNA, 72 h; series mostly up to 28.7 µM
Method in brief: as §2

SC27B = assay: as above; conditions: P. falciparum in erythrocytes, SYBR Green DNA, 72 h; series mostly up to 28.7 µM
Method in brief: as §2

TAB109 = assay: as above; conditions: P. falciparum in erythrocytes, SYBR Green DNA, 72 h; series mostly up to 28.7 µM
Method in brief: as §2

TAB113 = assay: as above; conditions: P. falciparum in erythrocytes, SYBR Green DNA, 72 h; series mostly up to 28.7 µM
Method in brief: as §2

TAB165 = assay: as above; conditions: P. falciparum in erythrocytes, SYBR Green DNA, 72 h; series mostly up to 28.7 µM
Method in brief: as §2

W2 = assay: as above; conditions: P. falciparum in erythrocytes, SYBR Green DNA, 72 h; series mostly up to 28.7 µM
Method in brief: as §2

N140 = assay: as above; conditions: P. falciparum in erythrocytes, SYBR Green DNA, 72 h; series mostly up to 28.7 µM
Method in brief: as §2

P93_24 = assay: as above; conditions: P. falciparum in erythrocytes, SYBR Green DNA, 72 h; series mostly up to 28.7 µM
Method in brief: as §2

PAD = assay: as above; conditions: P. falciparum in erythrocytes, SYBR Green DNA, 72 h; series mostly up to 28.7 µM
Method in brief: as §2

PC26 = assay: as above; conditions: P. falciparum in erythrocytes, SYBR Green DNA, 72 h; series mostly up to 28.7 µM
Method in brief: as §2
Also: nearly all actives have a fitted effect of over 60% in size.
Potency is read from the fitted curve at half-maximal effect.

O=C(O)CC1CC(c2ccccc2)=NO1 (stereo not given)
inactive: max response (CRL-7250) -3.03% | max response (HEK293) 0.396% | max response (HaCat) -1.53% | outcome (KB-3-1)

COc1cc(/C=C/C(=O)N2CCN(CC(=O)N3CCCC3)CC2)cc(OC)c1OC
active: Potency (ICS) 11.2 µM
inactive: Potency (GB4) | Potency (HB3) | Potency (JCK) | Potency (P94_40) | Potency (PC15) | Potency (PC49) | Potency (SC27B) | Potency (TAB109) | Potency (TAB113) | Potency (TAB165) | Potency (W2) | max response (CRL-7250) -2.29% | max response (HEK293) 1.99% | outcome (HaCat) | max response (KB-3-1) 5.58% | outcome (KB-3-1)

Cc1c(Nc2ncccc2C(=O)O)cccc1C(F)(F)F
inactive: Potency (GB4) | Potency (HB3) | Potency (ICS) | Potency (JCK) | Potency (N140) | Potency (P93_24) | Potency (P94_40) | Potency (PAD) | Potency (PC15) | Potency (PC26) | Potency (PC49) | Potency (SC27B) | Potency (TAB109) | Potency (TAB113) | Potency (TAB165) | Potency (W2) | max response (CRL-7250) -2.3% | max response (HEK293) -18.7% | max response (HaCat) 1.65% | max response (KB-3-1) -9.8%

O=C(O)[C@H](CC(=O)N1C[C@H]2CCCC[C@H]2C1)Cc1ccccc1
inactive: Potency (GB4) | Potency (HB3) | Potency (ICS) | Potency (JCK) | Potency (N140) | Potency (P93_24) | Potency (P94_40) | Potency (PAD) | Potency (PC15) | Potency (PC26) | Potency (PC49) | Potency (SC27B) | Potency (TAB109) | Potency (TAB113) | Potency (TAB165) | Potency (W2) | max response (CRL-7250) -6.27% | max response (HEK293) -22.3% | max response (HaCat) -9.54% | max response (KB-3-1) -7.55% and -0.116%

Nc1c(CC(=O)O)cccc1C(=O)c1ccc(Br)cc1
inactive: Potency (GB4) | Potency (HB3) | Potency (ICS) | Potency (JCK) | Potency (N140) | Potency (P93_24) | Potency (P94_40) | Potency (PAD) | Potency (PC15) | Potency (PC26) | Potency (PC49) | Potency (SC27B) | Potency (TAB109) | Potency (TAB113) | Potency (TAB165) | Potency (W2) | max response (CRL-7250) 4.53% | max response (HEK293) 2.21% | outcome (HaCat) | max response (KB-3-1) 0.539%

CC1(C)[C@@H](O)CC[C@]2(C)[C@H]3C(=O)C=C4[C@@H]5C[C@@](C)(C(=O)O)CC[C@]5(C)CC[C@@]4(C)[C@]3(C)CC[C@@H]12
inactive: Potency (GB4) | Potency (HB3) | Potency (ICS) | Potency (JCK) | Potency (N140) | Potency (P93_24) | Potency (P94_40) | Potency (PAD) | Potency (PC15) | Potency (PC26) | Potency (PC49) | Potency (SC27B) | Potency (TAB109) | Potency (TAB113) | Potency (TAB165) | Potency (W2) | max response (CRL-7250) 1.85% | outcome (HEK293) | max response (HaCat) -15.3% | max response (KB-3-1) 9.23% and -7.89% | outcome (KB-3-1)

O=C(Nc1ccc(C(=O)O)c(O)c1)c1ccccc1
inactive: Potency (GB4) | Potency (HB3) | Potency (ICS) | Potency (JCK) | Potency (N140) | Potency (P94_40) | Potency (PAD) | Potency (PC15) | Potency (PC26) | Potency (PC49) | Potency (SC27B) | Potency (TAB109) | Potency (TAB113) | Potency (TAB165) | Potency (W2) | outcome (CRL-7250) | outcome (HEK293) | outcome (HaCat) | max response (KB-3-1) -1.99%

CCOC(=O)c1ccccc1O
inactive: Potency (GB4) | Potency (HB3) | Potency (ICS) | Potency (JCK) | Potency (N140) | Potency (P93_24) | Potency (P94_40) | Potency (PAD) | Potency (PC15) | Potency (PC26) | Potency (PC49) | Potency (SC27B) | Potency (TAB109) | Potency (TAB113) | Potency (TAB165) | Potency (W2) | max response (CRL-7250) 3.39% | outcome (HEK293) | max response (HaCat) -10.3% | max response (KB-3-1) -11.3% and -16.2%

CN1CCN(c2cc3c(nn2)Oc2ccccc2N3C)CC1
inactive: Potency (GB4) | Potency (HB3) | Potency (ICS) | Potency (JCK) | Potency (N140) | Potency (P93_24) | Potency (P94_40) | Potency (PAD) | Potency (PC15) | Potency (PC26) | Potency (PC49) | Potency (SC27B) | Potency (TAB109) | Potency (TAB113) | Potency (TAB165) | Potency (W2) | max response (CRL-7250) -2.91% | outcome (HEK293) | outcome (HaCat) | max response (KB-3-1) -19.4%

COC(=O)[C@H]1[C@H]2C[C@@H]3c4[nH]c5cc(OC)ccc5c4CCN3C[C@H]2C[C@@H](OC(=O)/C=C/c2cc(OC)c(OC)c(OC)c2)[C@@H]1OC
inactive: max response (CRL-7250) -14.2% | max response (HEK293) -6.09% | outcome (HaCat) | max response (KB-3-1) -8.17% | outcome (KB-3-1)

CN(C)c1ccc(C(=C2C=CC(=[N+](C)C)C=C2)c2ccccc2)cc1
inactive: Potency (JCK) | Potency (PC49) | Potency (SC27B) | max response (KB-3-1) -1.13%
active: Potency (GB4) 4.26 µM | Potency (HB3) 11.2 µM | Potency (ICS) 2.24 µM | Potency (P93_24) 10 µM | Potency (TAB109) 12.6 µM | Potency (TAB165) 5.01 µM | Potency (W2) 1.35 µM | Potency (CRL-7250) 0.0841 µM | Potency (HEK293) 0.0944 µM | Potency (HaCat) 0.266 µM
